Consider 42 sequences from PMC7819943, “Rice protein-binding microarrays: a tool to detect cis-acting elements near promoter regions in rice”.

In all, about 68,000 sequences were measured (“fluorescence intensity (a.u.)”: median about 9,100, highest 2% from about 16,000 on). The sample holds the highest values, similar sequences and a random draw of the others, so the mix is not that of the screen.

Sequence of OsWRKY34 (Q0JBA9 entry or part of it): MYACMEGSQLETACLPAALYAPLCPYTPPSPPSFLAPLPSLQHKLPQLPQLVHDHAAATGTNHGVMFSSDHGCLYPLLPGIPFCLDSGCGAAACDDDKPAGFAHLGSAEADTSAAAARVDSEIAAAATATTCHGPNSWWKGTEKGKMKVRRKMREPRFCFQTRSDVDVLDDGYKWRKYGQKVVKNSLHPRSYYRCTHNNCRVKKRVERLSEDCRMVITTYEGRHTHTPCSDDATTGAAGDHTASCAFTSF

For this assay, the target named is OsWRKY34 (Oryza sativa, UniProt Q0JBA9 1-250). Put plainly: protein-binding microarray (RPBM); PBS, 2% BSA, 51.3 ng/ul salmon testes DNA, 50 uM zinc acetate, 200 nM TF, 25 C, 1 h; high values mean tight binding. Particulars: protein: recombinant; tags: N-terminal polyhistidine and DsRed monomer fusion (pET32a); label: CyDye5-dUTP incorporated in the synthesized complementary strand; 3' TTTTT single-stranded linker to array surface; dsDNA, one strand shown. In a few lines:
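Using Ni–NTA, transcription factors fused N-terminally to polyhistidine and DsRed were purified after expression in E. coli BL21-CodonPlus. These were incubated at 200 nM with a blocked, double-stranded custom Agilent array for 1 h at 25 °C in a buffer containing 50 µM zinc acetate, and the array was washed. The binding signal is per-feature fluorescence intensity (arbitrary units) on an Axon 4000B scanner.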
On to “GGTGGTTCTTGCTTCACACAATCTGGCGCGCTTCAGAACACGGAGTCACCTAGTGCAG”, for which the binding signal is 13300 fluorescence intensity (a.u.).

Regarding “AGGGTTTGGTTGATTTTCGGATTTGGTTTGGTTTTGACGACGGAGTCACCTAGTGCAG”, the binding signal was 13300 fluorescence intensity (a.u.).

On to “AGATGACGCCGTTGACTTTTTCTTACATATTTGACCATTCCGGAGTCACCTAGTGCAG”, for which the binding signal was 25400 fluorescence intensity (a.u.).

Regarding “GCCGGCGGCAGGGTGGGGCGGGGACGCCTGCCGGCGTCGGCGGAGTCACCTAGTGCAG”, the binding signal was 9860 fluorescence intensity (a.u.).

For the sequence “GCTCGGGCATCCTTTTTAAGGGCTCGGGGCGGCGGAATCACGGAGTCACCTAGTGCAG”, the binding signal is 8290 fluorescence intensity (a.u.).

“ACTATTACTTCTATTTTCTAGTATTTTTTTTTGTTTCTCTCGGAGTCACCTAGTGCAG”: the binding signal is 13500 fluorescence intensity (a.u.).

“TGCGTTTATTTATACCGTTGTCCTCGCGTACTGTTTTATTCGGAGTCACCTAGTGCAG”: the binding signal is 19400 fluorescence intensity (a.u.).

Consider “GGCATTTGGGTGTTATGCATGCCGGCCGGCCCGTACGTACCGGAGTCACCTAGTGCAG”, for which the binding signal is 11700 fluorescence intensity (a.u.).

As to “AATGGTTTGGTTGTTGTTTTTTTTAAAAAAAACTTTCAGGCGGAGTCACCTAGTGCAG”, the binding signal is 8170 fluorescence intensity (a.u.).

In the case of “ATTAACAGCCTAGCTAGCTAGTGATCAGTGTTGACCGTTGCGGAGTCACCTAGTGCAG”, the binding signal is 8200 fluorescence intensity (a.u.).

Take “TTGCTGTCTTGCGTGTTCATGCTGCCCCGCGGGCGTTGAGCGGAGTCACCTAGTGCAG”: the binding signal is 9010 fluorescence intensity (a.u.).

Take “CGCTGATTGGGTTGGGTCGGGTTAGCTTTGGTTTCAATGCCGGAGTCACCTAGTGCAG”: the binding signal was 11200 fluorescence intensity (a.u.).

On to “CCTAAATGGTTTTGCTTGGACACTTCTGGTTACCTTGCATCGGAGTCACCTAGTGCAG”, for which the binding signal was 11900 fluorescence intensity (a.u.).

With “CCTTGTATTCGGCCCGCACACGCCAACCTGTCCTGTTCTGCGGAGTCACCTAGTGCAG”, the binding signal was 9600 fluorescence intensity (a.u.).

With “CAAATTAGATGTTATTTTGACTTTTTTTTACAATATTTGACGGAGTCACCTAGTGCAG”, the binding signal was 10600 fluorescence intensity (a.u.).

With “ACTTGTATTCTTCCTCGTCTTCCTCTTCTGTATTTCTGGTCGGAGTCACCTAGTGCAG”, the binding signal is 8140 fluorescence intensity (a.u.).

Consider “GCGTGCTAAACCCTTGTGATCCGTGTATTTAACCACCTTCCGGAGTCACCTAGTGCAG”, for which the binding signal was 11700 fluorescence intensity (a.u.).

As for “GGGTTCTTTCTGTAGTAGGGGTTTTTCTTTGTTTTCTCTTCGGAGTCACCTAGTGCAG”, the binding signal was 17700 fluorescence intensity (a.u.).

As to “AAACAATCCGACGGCCCGTATTCCGTGGTCCACGGCCACGCGGAGTCACCTAGTGCAG”, the binding signal is 9020 fluorescence intensity (a.u.).

Consider “TCTCTTTTCTTTTCTTTCTTTTTATTTTGTTGTTCCTTTACGGAGTCACCTAGTGCAG”, for which the binding signal is 12600 fluorescence intensity (a.u.).

Consider “CAAAACAGAAGAGCCAGGTTAGTTTAGTTGGTCATATTCACGGAGTCACCTAGTGCAG”, for which the binding signal was 8310 fluorescence intensity (a.u.).

As to “GTTCTCGTCGTTCGTGTTCTTCTGCTTCGGTTTCGTGGTGCGGAGTCACCTAGTGCAG”, the binding signal was 11900 fluorescence intensity (a.u.).

Turning to “GTATGACTTCTCCGTTTTTATATTTGCACTAATTTTTTAACGGAGTCACCTAGTGCAG”, the binding signal was 11200 fluorescence intensity (a.u.).

“AAGCTGGTTTGGCTAATTGTGTTGTGTAACTATAAATCTTCGGAGTCACCTAGTGCAG”: the binding signal is 8280 fluorescence intensity (a.u.).

As for “ATCCTGATCAGATTCTGAACTCCTTTTCTCTCTGCGCCCACGGAGTCACCTAGTGCAG”, the binding signal is 8480 fluorescence intensity (a.u.).

For “GGAGATACGGCGAGGGGAGGGGACGGAGGGGCGGGGTGCGCGGAGTCACCTAGTGCAG”, the binding signal is 24700 fluorescence intensity (a.u.).

As for “CCGCTACAACACTCAACACCATACCACATGTCATCTCCGTCGGAGTCACCTAGTGCAG”, the binding signal is 8060 fluorescence intensity (a.u.).

With “ACCATTTGTTTGAGCTCCGGAACCTTTTCGCCGTCCTATGCGGAGTCACCTAGTGCAG”, the binding signal was 8460 fluorescence intensity (a.u.).

As to “GTGCATGTGTAGGGAGGGCACAATGGAGGGGTGTTTTTTTCGGAGTCACCTAGTGCAG”, the binding signal was 15000 fluorescence intensity (a.u.).

As to “ACAGTTTTCTCCATCTTGGCCATTCGTGTGCTATATCCATCGGAGTCACCTAGTGCAG”, the binding signal is 16500 fluorescence intensity (a.u.).

Regarding “TTTGACGCTGTTGACTTTTTTTAACATGTTTGACTGTTCGCGGAGTCACCTAGTGCAG”, the binding signal is 32700 fluorescence intensity (a.u.).

“TGAAGGGCGGGAGGGGCGTTGCGCGGGAGTGGCCGCGCGGCGGAGTCACCTAGTGCAG”: the binding signal is 8670 fluorescence intensity (a.u.).

As to “AGTGGTGATCGCCGCGGTTGGGTTTCTTGGATTGGGCTGTCGGAGTCACCTAGTGCAG”, the binding signal was 8720 fluorescence intensity (a.u.).

As to “ACCCACTTTCGACTCCATGAATTTCATCACATTTGTTTTACGGAGTCACCTAGTGCAG”, the binding signal is 18600 fluorescence intensity (a.u.).

Regarding “ATCGTCCTCTGCACCTGCACACATCATCACTGGGACAACCCGGAGTCACCTAGTGCAG”, the binding signal is 8140 fluorescence intensity (a.u.).

For the sequence “AGTCAAATTTGTTTTTTTTCGTTGCAACTTGTATAATTTACGGAGTCACCTAGTGCAG”, the binding signal is 9430 fluorescence intensity (a.u.).

With “CTCCCGCCGCGACTCGCCGCCGCGCGCGGCATCTCCGGCCCGGAGTCACCTAGTGCAG”, the binding signal is 8820 fluorescence intensity (a.u.).

For “GTGGAGGCGCGGTGGGGTGGGGAAGGAGTGTGTTTCGTGTCGGAGTCACCTAGTGCAG”, the binding signal was 15500 fluorescence intensity (a.u.).

On to “ACTGGCTTTGCTATGATCTTTTGCTATCGCCCAACCGTTACGGAGTCACCTAGTGCAG”, for which the binding signal is 8690 fluorescence intensity (a.u.).

For “ACGTCTCCACCACCACCACCGGCCAAACGCCGACCTCATCCGGAGTCACCTAGTGCAG”, the binding signal is 9450 fluorescence intensity (a.u.).

“AGAACAGTTTTTAATCTGACATGTGCCTGTAGTTTGTTGTCGGAGTCACCTAGTGCAG”: the binding signal was 10600 fluorescence intensity (a.u.).

For the sequence “ATGTTTGACGCCGTTGATATTTTAGCACATGTTTGACTGTCGGAGTCACCTAGTGCAG”, the binding signal was 11400 fluorescence intensity (a.u.).
